Out of some 52,000 compounds screened, about 4,300 (8.3%) were called active. Shown is part of a subset that was picked to be rich in actives. Values without a mark were called inactive. No stated cut-off is given here; in the data, active means survival mostly below about 52% (no sharp cut-off); inactive means mostly above about 56%.

Drawing on PubChem BioAssay AID463173 (ICCB-Longwood Screening Facility, Harvard Medical School, 2010), this text covers survival for 26 compounds.

In the experiment the test system is DeltatarO mutant. The experiment in a line: S. aureus survival, RN4220 and DeltatarO strains – OD600, teichoic acid synthesis inhibitors, primary screen (AID 463173). Conditions: S. aureus RN4220 wild type/DeltatarO growth, OD600, 18 h, active compounds read low, screened at 18.75 µg/mL (by protocol).
Turning to `COc1cccc(C(=O)N2CCN(CCc3ccncc3)CC2)c1`, the survival is 87%.
Take `COc1ccc(C)c2sc(N3CCN(C(=O)c4ccco4)CC3)nc12`: the survival is 17% (active).
`O=C(CSc1nc(-c2ccccc2)cc(=O)[nH]1)Nc1ccccc1F`: the survival was 89%.
The result for `COC(=O)c1c(SC)nc2ccccc2c1OCc1ccc(C)cc1C` reads 46% (active); that for `Cc1ccc(C(=O)NCC(c2ccco2)S(=O)(=O)c2ccc(Cl)cc2)cc1C` (stereo unspecified), 55%; that for `O=C(CN1C(=O)COc2ccc(S(=O)(=O)N3CCCCCC3)cc21)N1CCN(c2cccc(C(F)(F)F)c2)CC1`, 61% (active).
In the case of `Cc1cccn2c(=O)c3cc(C(=O)NCc4ccccc4Cl)sc3nc12`, the survival is 62%.
The result for `Cc1ccc(Nc2c(-c3ccc(C)s3)nc3ncccn23)cc1` reads 9% (active); that for `CCOC(=O)c1c(NC(=O)c2cc3ccccc3c(=O)o2)sc2c1CCC(C(C)(C)C)C2` (stereo unspecified), 53%; that for `CCCNC(=O)N1CCCN(S(=O)(=O)c2ccc3c(ccn3CC)c2)CC1`, 79%.
As for `Cc1cccc(CC(=O)NCCc2sc3nc(-c4ccc(F)cc4)nn3c2C)c1`, the figure is 91%; as for `CCOC(=O)c1ccc(N2C(=O)c3n[nH]c(-c4ccco4)c3C2c2ccc(O)c(OC)c2)cc1` (stereo unspecified), 118%.
The result for `COc1ccc(Cn2c(=O)c3oc4ccccc4c3n(Cc3ccccc3)c2=O)cc1` reads 82%.
With `COc1cc(C2CC(=O)c3c([nH]c(C(=O)OCc4ccc(C)cc4)c3C)C2)cc(OC)c1OC` (stereo unspecified), the survival was 83%.
On to `CCOc1ccc(/C=C(\C#N)c2nc(-c3cc4ccccc4oc3=O)cs2)c(OCC)c1`, for which the survival was 81%.
With `Cc1ccc(SCC(=O)Nc2ccc3oc(-c4ccccc4F)nc3c2)cc1`, the survival was 57% (active).
As for `CCOC(=O)c1ccccc1NC(=O)CSc1ccc(-c2sc(C)nc2C)nn1`, the figure is 91%; as for `COC(=O)c1cc2sc(Cl)cc2n1Cc1nc(-c2ccccc2C)oc1C`, 78%; as for `Cc1ccc(NC(=O)Cc2ccc(-n3c(C)nc4cccnc43)cc2)c(Cl)c1`, 107%.
With `CCOC(=O)c1ccc(N2CCN(c3cccc(Cl)c3)CC2)c(NC(=O)Nc2ccc(Cl)cc2)c1`, the survival is 92%.
The result for `Cc1ccc(C(=O)N2CCc3cc(CNC(=O)c4ccnn4C)ccc32)cc1` reads 91%.
Consider `Cc1ccc(CNC(=O)c2ccccc2NC(=O)c2nsc3ccccc23)cc1`, for which the survival was 60%.
The result for `CCOC(=O)c1cc(OC(=O)c2ccccc2OC)n(-c2ccccc2)n1` reads 54%; that for `COc1ccc(Cl)cc1NC(=O)CSc1nnc(C)n2c1cc1occc12`, 50%.
As for `Cc1cccc(Cc2c(C)nc3nc(SCc4cccc(F)c4)nn3c2C)c1`, the survival was 78%.
`O=c1[nH]c(=O)n(C2CCCCC2)c(O)c1C1=Nc2ccccc2SC(c2ccccc2)C1` (stereo unspecified): the survival was 93%.
